# Screen size: about 390,000 compounds; about 17,000 (4.4%) were called active. Another 8% or so got no clear call; they are omitted. Many of the other results were omitted from the sample, so actives are more common in it than they were. Values without a mark were called inactive. Calls follow the shape of the dose curve; as a rule, active = well fitted inhibition curve with a large enough effect; inconclusive = small, poorly fitted or top-dose-only effect; inactive = no such curve, though single readings can be large or run the other way.
# Biological target: Lysine-specific demethylase 4A (Homo sapiens) (UniProt O75164)
# Assay: qHTS Assay for Inhibitors of JMJD2A-Tudor Domain; also: nearly all actives have a fitted effect of over 50% in size
# Conditions: AlphaScreen JMJD2A-Tudor / H3K4me3 peptide binding; series mostly up to 114 µM; activity change, negative = inhibition: at the top concentration
# % is scaled to controls: 0 for no effect and ±100 for the full control effect; potency is read from the fitted curve at half-maximal effect.
# Lysine-specific demethylase 4A (Homo sapiens), sequence (O75164 whole entry, looked up, the tested form may be a part): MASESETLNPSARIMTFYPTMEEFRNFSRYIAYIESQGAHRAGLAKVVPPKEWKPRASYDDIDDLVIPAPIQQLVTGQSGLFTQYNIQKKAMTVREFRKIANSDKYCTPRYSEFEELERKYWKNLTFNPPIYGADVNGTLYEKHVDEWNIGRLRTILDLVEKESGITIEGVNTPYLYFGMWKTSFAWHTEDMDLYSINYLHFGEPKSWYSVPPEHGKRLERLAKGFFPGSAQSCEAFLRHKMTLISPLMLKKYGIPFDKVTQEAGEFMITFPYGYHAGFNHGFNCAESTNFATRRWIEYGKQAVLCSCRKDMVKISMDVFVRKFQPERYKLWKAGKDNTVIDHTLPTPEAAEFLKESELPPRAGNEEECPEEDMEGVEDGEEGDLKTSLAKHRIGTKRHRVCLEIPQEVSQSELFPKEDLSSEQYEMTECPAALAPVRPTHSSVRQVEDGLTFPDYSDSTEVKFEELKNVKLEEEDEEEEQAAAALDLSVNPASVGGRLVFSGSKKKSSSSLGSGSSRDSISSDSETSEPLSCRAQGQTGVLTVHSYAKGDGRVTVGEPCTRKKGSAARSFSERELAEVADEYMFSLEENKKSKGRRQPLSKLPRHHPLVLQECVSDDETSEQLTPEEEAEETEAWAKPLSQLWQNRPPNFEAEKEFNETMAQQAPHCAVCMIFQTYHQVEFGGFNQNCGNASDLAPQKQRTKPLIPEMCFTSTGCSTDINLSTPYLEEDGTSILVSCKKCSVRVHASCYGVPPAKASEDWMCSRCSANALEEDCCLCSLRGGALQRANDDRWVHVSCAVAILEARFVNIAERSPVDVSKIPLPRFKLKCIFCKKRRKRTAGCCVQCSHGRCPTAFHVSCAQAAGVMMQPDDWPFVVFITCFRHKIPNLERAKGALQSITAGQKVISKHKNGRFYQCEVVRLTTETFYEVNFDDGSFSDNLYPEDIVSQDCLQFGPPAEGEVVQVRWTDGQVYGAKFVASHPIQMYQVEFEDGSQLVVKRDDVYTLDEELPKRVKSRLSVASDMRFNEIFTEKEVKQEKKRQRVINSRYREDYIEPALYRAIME
SMILES,"activity change, negative = inhibition",Potency
Cc1cc2n(n1)C(c1cc(C(C)(C)C)c(O)cc1O)Nc1ccccc1-2 (configuration not stated),-26.5%,–
COc1ccc(NC(=O)COCc2cc(-c3ccco3)on2)cc1,0.321%,–
COc1cc(OC)cc(C(=O)NCCCn2ccnc2)c1,-4.79%,–
Cc1ccc(-n2nc(C)c3c(C)cc(=O)n(CC(=O)Nc4ccc(C(C)C)cc4)c32)cc1,-1.33%,–
Cc1ccc(C)c(Nc2nnc(-c3ccc(C)c(S(=O)(=O)N4CCCCC4)c3)c3ccccc23)c1,-15.7%,–
Cc1cc(OCC(=O)NC2CCN(C)CC2)ccc1[N+](=O)[O-],-9.59%,–
CCC1=Nc2cc(C(=O)NCCCOC(C)C)ccc2Sc2ccc(C)cc21,-26.2%,–
C#CCOCCOCCOCCNc1nc(N2CCN(C(=O)[C@H](Cc3ccc(O)cc3)n3cc(C(N)CC(C)C)nn3)CC2)nc(N2CCN(C(=O)[C@H](CCC(=O)O)n3cc(C(N)[C@H](C)CC)nn3)CC2)n1 (some centres not stated),–,44.7 µM (active)
COc1ccc(-c2nc3ccccc3s2)cc1NC(=O)COc1ccccc1C,-1.12%,–
COc1ccc(-c2cc(-c3nc(-c4cc(OC)c(OC)c(OC)c4)no3)[nH]n2)c(OC)c1,-24%,–
COc1ccc(-c2nc3c(c(SCC(=O)Nc4ccc(C(=O)O)cc4)n2)Cc2ccccc2O3)cc1,–,35.5 µM (active)
COc1cccc(C(=O)OCc2cc(=O)oc3c(C)c(C)ccc23)c1OC,–,79.4 µM (active)
COc1cc(C(=O)N2CCC(c3ccncc3)CC2)cc(OC)c1OC,8.67%,–
O=C(OCCN1CCOCC1)C1(c2ccccc2)CCCCC1,-1.44%,–
COc1ccc(CNc2nc(-c3ccc(Cl)cc3)nn2C(=O)c2ccccc2)cc1,19.2%,–
Cc1ccc(-c2onc(C)c2C)cc1S(=O)(=O)Nc1ccccn1,-2.92%,–
COC(=O)c1sc2ncccc2c1-n1c(C)ccc1C,-14.4%,–
CCc1ccc(S(=O)(=O)Nc2cc3c(C(=O)OCc4ccccc4)c(C)oc3c3ccccc23)cc1,-19%,–
S=c1[nH]nc(NCCc2ccccc2)s1,–,2.51 µM (active)
CC(=O)Oc1ccc(OC(C)=O)c2c1C1C=CC2CC1,–,22.4 µM (active)
COc1cc(C(=O)N2CCN(C(=O)COc3cccc(C)c3)CC2)cc(OC)c1OC,-13.1%,–
Cc1ccc(CNC(=O)c2cccnc2Cl)cc1,-11.1%,–
O=C(COc1ccccc1[N+](=O)[O-])NC1CC1,-12.9%,–

SMILES,"activity change, negative = inhibition",Potency
CC(C)(C)N(CC#CCC(O)(c1ccccc1)C1CCCC1)CCO (configuration not stated),–,50.1 µM (active)
O=C(CSc1ncn[nH]1)Nc1nsc(-c2ccccc2)n1,-12.6%,–
COc1ccc(-c2nn(CC(=O)NC3CCCC3)c3c2cnc2ccc(F)cc23)cc1,-9.67%,–
C#CCOCCOCCOCCNc1nc(N2CCOCC2)nc(N2CCN(C(=O)[C@H](Cc3ccc(O)cc3)n3cc(CCO)nn3)CC2)n1,-29%,–
Cc1ccc(OCCSc2nc(-c3cccs3)nc3cc(=O)[nH]n23)cc1Cl,-29.2%,–
CCOc1ccc(/C=C2\SC(=S)N(NC(=O)c3ccncc3)C2=O)cc1OC,-24.7%,–
Cc1ccccc1OCc1nc2c3cnn(-c4ccccc4F)c3ncn2n1,1.74%,–
CCC1CCCCN1C(=S)Nc1ccc(SC(F)F)cc1 (configuration not stated),-6.16%,–
Cc1ccccc1C(=O)Nc1sc2c(c1C(=O)N1CCC(C)CC1)CCCC2,-13.5%,–
CNc1nc(Nc2ccc(C)c(Cl)c2)nc(N)c1[N+](=O)[O-],-13.8% [at 57.1 µM],–
CCc1cc(-c2nnc(SCC(=O)NC3CC3)n2C)cs1,-3.32%,–
Cc1ccc(NC(=O)Cn2nnc3sc4c(c3c2=O)CCC(C)C4)cc1 (configuration not stated),-12.8%,–
COc1ccc(N2CCN(C3=NS(=O)(=O)C(c4cccc(Br)c4)=C3C)CC2)cc1,-12.9%,–
COc1ccccc1CNC(=O)CCCn1c(=O)c2ccccc2n(CC(=O)Nc2ccc(C)cc2Cl)c1=O,-10.2%,–
Cc1ccc2oc3c(c(=O)c2c1)C(c1ccc(O)cc1)N(Cc1ccc2c(c1)OCO2)C3=O (configuration not stated),-6.53%,–
COc1ccc(Cn2ccn(Cc3cccc(OC)c3)c(=O)c2=O)cc1,-12.8%,–
Cc1cccc(NC(=O)Cn2c(C(F)(F)F)nc3ccccc32)c1C,-12.8%,–
Clc1ccccc1CSc1nnc(-c2ccco2)c(-c2ccco2)n1,–,22.4 µM (active)
Cc1oc(-c2ccccc2Cl)[n+]([O-])c1C,-11.7%,–
CCOn1c(=O)c(=O)n(O)c2ccccc21,–,44.7 µM (active)
CSc1nc(-c2ccccc2Cl)nc2c1Cc1c(CO)cnc(C)c1O2,-27.5%,–
CC(=O)Nc1cccc(NC(=O)CSc2cn(CC(=O)N3CCCC3)c3ccccc23)c1,-5.86%,–
CCN(CC)S(=O)(=O)c1ccc2c(c1)c(=O)c(C(=O)N1CCN(c3cccc(Cl)c3)CC1)cn2C,-31.3%,–

SMILES,"activity change, negative = inhibition",Potency
S=c1c2[nH]cnc2ncn1CCSc1ncnc2nc[nH]c12,–,12.6 µM (active)
CN1CCN(c2oc(-c3ccc(COc4ccc(Cl)cc4)o3)nc2C#N)CC1,–,39.8 µM (active)
CN(Cc1ccccc1)S(=O)(=O)c1ccc(F)c(C(=O)Nc2cccc(Cl)c2Cl)c1,-7.03%,–
O=C(Cn1cc(SCc2cccc(Cl)c2)c2ccccc21)N1CCCCC1,8.06%,–
COc1ccc(C2C(C#N)=C(N)Oc3cc(N)ccc32)cc1OC (configuration not stated),-20.1%,–
COc1cccc2sc(NNC(=O)c3nc4ccccc4s3)nc12,–,50.1 µM (active)
Cc1ccccc1Nc1c(-c2ccccc2)nc2ncccn12,5.02%,–
Cc1cccc(C)c1NC(=S)N1CCCCCC1,7.38%,–
CCOC(=O)c1scc(-c2ccc(C)cc2)c1S(=O)(=O)Nc1cc(C)ccc1C,-15.3%,–
O=C(/C=C/c1ccccc1[N+](=O)[O-])OCC(=O)N1CCCC1,10.1%,–
Cc1cc(C)n(-c2nc(C(F)(F)F)nc3ccccc23)n1,-5.54%,–
O=C(NCc1ccccc1Cl)c1cccn1-c1nnc(N2CCCCC2)s1,-28.2%,–
O=C(NC1(C(F)(F)F)N=C(c2ccccc2)N(C2CCCCC2)C1=O)c1ccccc1F (configuration not stated),-15.3%,–
CS(=O)(=O)C1=NN2C(=N)/C(=C\c3ccc(OCCOc4ccccc4)cc3)C(=O)N=C2S1,–,56.2 µM (active)
Cc1ccc(NC(=O)CCC(=O)N/N=C/c2ccco2)c(C)c1,-15%,–
O=C(O)c1ccc(Cn2c(SCc3ccc(F)cc3)nc3ccncc32)cc1,7.64%,–
COc1ccc(CNC(=O)CN(Cc2ccc(Cl)cc2)S(C)(=O)=O)cc1,-6.03% [at 57.1 µM],–
CCCSc1ncccc1C(=O)O,-11%,–
COc1ccc(-c2nc3ccccc3n2CCC(C)C)cc1OC,0.744%,–
Cc1c(NC(=O)Cc2ccccc2)cccc1-c1nc2cccnc2s1,-22.5%,–
CSc1ncc(Cl)c(C(=O)Nc2ccc(S(=O)(=O)N3CCCC(C)C3)cc2)n1 (configuration not stated),-21.5%,–

# Reference: PubChem BioAssay AID504339 (National Center for Advancing Translational Sciences (NCATS), 2011)
